# Laboratory results: PubChem BioAssay
# Several values for one entry are separate records, joined by “and”; a condition that tells them apart may be missing. Identical values can stand only once. Activity calls are given as the source filed them.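 Rule for the calls, unless noted: active = compounds whose cell count with miR-34 switched on is under 0.7 times the count with it off; inactive = the rest.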
# Columns and labels:
# [1] = P. berghei load reduction in hepatocytes – cell-based, HepG2, luciferase luminescence, HepG2 viability, primary screen (AID 624349; in the data active = parasite load remaining mostly below about 12%, no sharp cut-off; inactive = mostly above about 10%;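 note: 100% = mean of DMSO negative control wells on the same plate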); settings: P. berghei liver stage in HepG2, luciferase luminescence, concentration not given here; parasite load remaining: stronger effect = lower value; viability: measured here: HepG2 viability without parasites
# [2] = Wnt pathway potentiators raising nuclear beta-catenin – imaging, WNT3A-conditioned medium, mouse C2C12, NPC library, primary screen (AID 1117326; in the data active = nuclear beta-catenin stimulation mostly above about 4.2%, no sharp cut-off; inactive = mostly below about 10%); settings: stronger effect = higher value
# [3] = stimulators of insulin release from INS-1E, primary screen, cell-based, 5 mM glucose, NPC library (AID 1117329;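 active = compound raises insulin release from rat beta cells at 5 mM glucose, no numeric limit stated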); settings: rat INS-1E insulin secretion, at 10 µM, stronger effect = higher value
# [4] = growth inhibition of GSK3B-pretreated HCT116 cells – cell-based, CellTiter-Glo, 0.2 to 20 µM (AID 1117336;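 active = compounds lowering colon cancer cell viability after pretreatment blocking the GSK3B kinase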); settings: HCT116 viability after GSK3B inhibitor, at 20 µM, stronger effect = higher value
# [5] = inhibition of endothelial tube formation, primary screen, imaging, VEGF stimulated, CD31 staining, tube area, NPC library (AID 1117340;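 active = compound that reduces growth-factor-driven endothelial tube area in a mixed cell culture, no cutoff stated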); settings: VEGF-stimulated ADSC/ECFC co-culture, at 10 µM, stronger effect = higher value
# [6] = GLP1 release stimulators, primary, NCI-H716, NPC library (AID 1117341;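 active = compound raises GLP1 secretion from the human gut endocrine cells, with no numeric limit stated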); settings: NCI-H716 cells, at 10 µM, stronger effect = higher value
# [7] = HCT116 colon cancer cell growth inhibition, primary screen, CellTiter-Glo luminescence, NPC library (AID 1117342;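 active = compounds that lower survival of HCT116 colon cancer cells in the luminescence readout, no numeric limit stated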); settings: at 20 µM (top of the series)
# [8] = reduced SW480 viability measured with CellTiter-Glo, NPC library, primary (AID 1117343;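 active = compounds that lower viability of the colon cancer cells in the luminescence readout, with no numeric limit stated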); settings: CellTiter-Glo luminescence; at 20 µM (top of the series)
# [9] = NPC library primary testing for decreased DLD-1 cell viability via CellTiter-Glo (AID 1117346;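 active = compounds that lower survival of DLD-1 colon cancer cells in the luminescence readout, no cutoff given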); settings: DLD-1 viability, CellTiter-Glo luminescence; at 20 µM (top of the series)
# [10] = molecular target: 6-phosphogluconate dehydrogenase, decarboxylating (Homo sapiens) (UniProt P52209); test: inhibition of human phosphogluconate dehydrogenase – biochemical, recombinant enzyme, NADPH absorbance, primary screen (AID 1159550;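 active = at least 20% inhibition of 6-phosphogluconate dehydrogenase activity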); settings: recombinant 6PGD, NADPH absorbance 341 nm; at 10 µM; stronger effect = higher value
# [11] = viability loss with induced miR-34 in A549 – imaging, A549 dox-inducible miR-34, nuclei and caspase counts, primary screen (AID 1347080); settings: A549 miR-34 inducible, Hoechst nuclei count, 48 h
# [12] = MELAS cybrid and Rieske KO viability enhancers – cell-based, MELAS cybrids, Rieske KO mouse fibroblasts, CellTiter-Glo, primary screen (AID 1508586;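 active = mean z-score across replicates of 1.96 or higher in either the MELAS or the Rieske mutant cell line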;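 note: z relative to plate mean and SD of compound and empty wells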); settings: low glucose
# [13] = molecular target: NAD(+) hydrolase SARM1 (Homo sapiens) (UniProt Q6SZW1); test: blocking NAD cleavage by SARM1 SAM-TIR – cell lysate, NAD-Glo luminescence (AID 1508614;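 active = compound whose remaining NAD level is above about 45 nM, limit read from the data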;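 note: higher remaining NAD means stronger inhibition of SARM1 NADase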); settings: SAM-TIR HEK293T lysate NADase, at 1 µM, stronger effect = higher value
# [14] = molecular target: Mitogen-activated protein kinase 7 (Homo sapiens) (UniProt Q13164); test: Gal4-ERK5 driven luciferase induction – cell-based, HTS, primary screen (AID 1508626;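 active = luciferase signal above three times the same-plate solvent-only control wells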;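 note: luciferase driven by Gal4-ERK5 fusion binding five Gal4 sites before minimal TATA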); settings: HeLa Gal4-ERK5 transactivation, 18 h, at 5 µM, stronger effect = higher value
# [15] = galactose survival enhancers in mitochondrial complex I cybrids – cell-based, galactose medium, ATP luminescence, primary screen (AID 1645843;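 active = z-score of at least 1.8 in each of two replicates, scored against plate mean and spread of sample wells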;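 note: positive z means more ATP and so rescue of galactose-driven cybrid death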); settings: complex I mutant cybrid cells, 72 h, stronger effect = higher value
# [16] = EMT-state selective cytotoxicity in co-culture – imaging, PC-3E GFP, TEM4-18 mCherry, primary screen (AID 1345086;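 active = compounds killing one labelled cell type while sparing the other, by normalised counts and ratio limits, not self-fluorescent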;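 note: cells exposed to compound for 72 h before imaging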;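 for red/green cell ratio (normalised): normalised mesenchymal count divided by normalised epithelial count so high means epithelial killing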); settings: PC-3E GFP / TEM4-18 mCherry co-culture, imaging cell counts, at 1 µM
# [17] = system: Aerobactin synthetase IucA (Klebsiella pneumoniae hvKP1); test: IucA enzyme inhibition, primary screen, biochemical, Spectrum library (AID 1346200; call rule not given here;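 note: 100% = wells without compound and 0% = wells lacking enzyme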); settings: malachite green pyrophosphate, A620, at 8 µM, stronger effect = lower value
# [18] = measured here: relative caspase fold change +Dox/-Dox
# [19] = measured here: total cells with miR-34 induction, stronger effect = lower value
# [20] = measured here: total cells without miR-34 induction
# 6-phosphogluconate dehydrogenase, decarboxylating (Homo sapiens), sequence (P52209 whole entry, looked up): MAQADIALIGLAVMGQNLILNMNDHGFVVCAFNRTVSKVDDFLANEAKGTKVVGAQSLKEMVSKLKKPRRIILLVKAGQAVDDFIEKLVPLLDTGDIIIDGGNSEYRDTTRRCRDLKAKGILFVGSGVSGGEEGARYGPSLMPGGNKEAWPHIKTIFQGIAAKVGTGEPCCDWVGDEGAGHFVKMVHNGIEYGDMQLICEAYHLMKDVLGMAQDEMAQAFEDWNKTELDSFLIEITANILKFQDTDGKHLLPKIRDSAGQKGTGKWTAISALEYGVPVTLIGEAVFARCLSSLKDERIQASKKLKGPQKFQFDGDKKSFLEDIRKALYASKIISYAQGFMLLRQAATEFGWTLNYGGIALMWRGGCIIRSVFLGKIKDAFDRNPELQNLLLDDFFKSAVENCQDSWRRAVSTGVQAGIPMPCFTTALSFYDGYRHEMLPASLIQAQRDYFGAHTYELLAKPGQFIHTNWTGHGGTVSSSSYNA
# Mitogen-activated protein kinase 7 (Homo sapiens), sequence (Q13164 whole entry, looked up, the tested form may be a part): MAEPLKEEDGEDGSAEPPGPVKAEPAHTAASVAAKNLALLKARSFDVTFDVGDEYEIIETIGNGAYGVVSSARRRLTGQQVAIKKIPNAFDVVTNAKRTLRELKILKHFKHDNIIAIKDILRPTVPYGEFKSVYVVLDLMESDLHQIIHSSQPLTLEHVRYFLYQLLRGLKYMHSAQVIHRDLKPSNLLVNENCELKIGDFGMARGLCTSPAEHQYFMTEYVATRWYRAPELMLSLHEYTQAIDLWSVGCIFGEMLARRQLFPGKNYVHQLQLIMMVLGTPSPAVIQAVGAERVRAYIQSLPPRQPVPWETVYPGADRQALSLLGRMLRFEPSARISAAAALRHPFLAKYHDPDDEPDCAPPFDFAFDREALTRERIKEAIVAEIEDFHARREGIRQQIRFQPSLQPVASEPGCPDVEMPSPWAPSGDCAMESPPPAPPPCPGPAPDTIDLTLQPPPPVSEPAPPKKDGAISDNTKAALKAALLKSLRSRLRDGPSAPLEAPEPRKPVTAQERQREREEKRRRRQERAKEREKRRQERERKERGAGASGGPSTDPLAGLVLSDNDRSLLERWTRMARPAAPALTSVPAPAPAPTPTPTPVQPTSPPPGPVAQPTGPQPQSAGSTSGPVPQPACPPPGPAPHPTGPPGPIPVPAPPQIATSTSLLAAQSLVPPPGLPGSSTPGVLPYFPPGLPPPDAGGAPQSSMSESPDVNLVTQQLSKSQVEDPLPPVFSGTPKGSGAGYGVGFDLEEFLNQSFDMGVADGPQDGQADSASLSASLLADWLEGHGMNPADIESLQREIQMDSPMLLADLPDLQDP
# NAD(+) hydrolase SARM1 (Homo sapiens), sequence (Q6SZW1 whole entry, looked up, the tested form may be a part): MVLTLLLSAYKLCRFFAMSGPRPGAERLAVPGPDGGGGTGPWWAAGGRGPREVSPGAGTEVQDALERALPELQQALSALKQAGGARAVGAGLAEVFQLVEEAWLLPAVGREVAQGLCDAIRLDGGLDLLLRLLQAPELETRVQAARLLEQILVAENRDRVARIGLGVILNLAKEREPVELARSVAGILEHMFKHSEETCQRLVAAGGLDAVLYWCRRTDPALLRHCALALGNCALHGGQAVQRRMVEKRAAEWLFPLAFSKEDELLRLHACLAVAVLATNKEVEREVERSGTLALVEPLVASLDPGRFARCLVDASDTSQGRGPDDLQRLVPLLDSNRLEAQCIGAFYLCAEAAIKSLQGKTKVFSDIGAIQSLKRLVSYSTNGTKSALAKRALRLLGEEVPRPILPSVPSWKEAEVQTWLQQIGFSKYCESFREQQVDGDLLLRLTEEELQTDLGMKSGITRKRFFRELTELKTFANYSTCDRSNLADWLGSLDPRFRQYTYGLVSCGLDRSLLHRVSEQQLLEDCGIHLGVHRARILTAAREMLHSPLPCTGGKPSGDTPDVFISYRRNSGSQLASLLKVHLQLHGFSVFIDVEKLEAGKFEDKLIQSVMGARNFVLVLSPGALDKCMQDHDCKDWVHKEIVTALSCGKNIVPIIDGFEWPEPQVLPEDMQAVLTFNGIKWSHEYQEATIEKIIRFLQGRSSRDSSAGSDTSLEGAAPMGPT
compound,measurement,setting,value
C[C@@H]1O[C@@H](O[C@H]2C[C@@H](O)[C@]3(CO)[C@H]4[C@H](O)C[C@]5(C)[C@@H](C6=CC(=O)OC6)CC[C@]5(O)[C@@H]4CC[C@]3(O)C2)[C@H](O)[C@H](O)[C@H]1O,parasite load remaining,[1],-1.77% (inactive) and 5.6% (inactive) and -0.23% (inactive)
same,viability,[1],38.8% and 25.7% and 34%
same,nuclear beta-catenin stimulation,[2]; at 10 µM,0% (inactive)
same,nuclear beta-catenin stimulation,"[2]; stimulation, at 2 µM",-1.2%
same,insulin secretion stimulation,[3],5.8% (inactive)
same,viability decrease,[4],84.8% (active)
same,tube area decrease,[5],112% (active)
same,GLP1 secretion stimulation,[6],9.2% (inactive)
same,inhibition of viability,[7],56.6% (active)
same,viability decrease (inhibition),[8],61% (active)
same,viability decrease (inhibition),[9],77.4% (active)
same,inhibition,[10],-10.9% (inactive)
same,fold change,[11]; stronger effect = lower value,0.999 (inactive) and 0.916 (inactive) and 0.73 (inactive)
same,fold change,[11]; [18],0.275 and 1.45 and 1.97
same,cell count,[11]; [19],345 and 529 and 320
same,cell count,[11]; [20],346 and 578 and 438
same,z-score,"[12]; MELAS cybrid survival, CellTiter-Glo 48 h, stronger effect = higher value",2.21 (active)
same,z-score,"[12]; Rieske KO mouse fibroblast survival, CellTiter-Glo 72 h",-0.329
same,remaining NAD,[13],10 nM (inactive)
same,luciferase signal,[14],16 AU (inactive)
same,z-score,[15],-1.23 (inactive) and -2.25 (inactive)
COc1ccccc1N1CCNCC1,nuclear beta-catenin stimulation,[2]; at 10 µM,0.2% (inactive)
same,nuclear beta-catenin stimulation,"[2]; stimulation, at 2 µM",-0.4%
same,insulin secretion stimulation,[3],-0.2% (inactive)
same,viability decrease,[4],-7.7% (inactive)
same,tube area decrease,[5],7.7% (inactive)
same,GLP1 secretion stimulation,[6],-2.3% (inactive)
same,inhibition of viability,[7],-22.5% (inactive)
same,viability decrease (inhibition),[8],106% (active)
same,viability decrease (inhibition),[9],-1.65% (inactive)
same,inhibition,[10],-1.05% (inactive)
same,red/green cell ratio (normalised),[16]; actives lie on both sides,0.87 (inactive)
same,normalised cell number,[16]; measured here: epithelial PC-3E GFP cell survival,1.09
same,normalised cell number,[16]; measured here: mesenchymal TEM4-18 mCherry cell survival,0.94
same,activity remaining,[17],95.5% (inactive)
same,fold change,[11]; stronger effect = lower value,0.98 (inactive)
same,fold change,[11]; [18],1.58
same,cell count,[11]; [19],9780
same,cell count,[11]; [20],9980
same,z-score,[15],1.06 (inactive)
